Results as given in PubChem BioAssay (NCI).
This is part of a sample that, as a whole, favours compounds with a hit. Of some 83,000 tested, about 20% had one in any assay.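 Step 1: grow cells in 96-well plates. Step 2: add test compound at a single concentration. Step 3: incubate 48 h. Step 4: record percent growth.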 A number with no mark means an inactive call. The source made the active and inactive calls. How the source made its calls: active means growth percent below 10; inactive means the rest.

Key:
Test in all cases: NCI-60 one-dose screen, 48 h (100 = growth as untreated, 0 = no growth, -100 = all killed)
Conditions in all cases: 10 µM unless noted
[1] = tested on: NCI-H23 lung
[2] = tested on: NCI-H226 lung
[3] = tested on: NCI-H322M lung
[4] = tested on: HOP-62 NSCLC
[5] = tested on: NCI-H460 lung
[6] = tested on: HOP-92 NSCLC
[7] = tested on: NCI-H522 lung
[8] = tested on: A549/ATCC NSCLC
[9] = tested on: 786-0 renal
[10] = tested on: COLO 205 colon

Compound	growth [1]	growth [2]	growth [3]	growth [4]	growth [5]	growth [6]	growth [7]	growth [8]	growth [9]	growth [10]
O=C1N=c2cc3c(cc2=C/C1=C/c1sc(=S)n(CCc2ccc(O)cc2)c1O)OCCO3	71.2%	93.5%	95.9%	97%	83.8%	56.7%	37.3%	99.1%	80.5%	75.6%
O=C(COc1ccc(/C=C2\Oc3ccccc3C2=O)cc1)c1ccc(Cl)cc1	107%	92.4%	126%	91.1%	115%	88%	96.1%	112%	91%	108%
CC(C)(C)OC(=O)Nc1ccc2c(c1)C(NC(=O)Nc1cccc(C#N)c1)CC(C)(C)O2 (stereo not given)	41%	48.4%	73.6%	45.8%	25.9%	39.1%	33.7%	40%	50.8%	53.7%
Cc1ccc2[nH]c(=O)c3c(c2c1)OC(N)=C(C#N)C31c2cc(Br)ccc2-c2ccc(Br)cc21	59.1%	58.7%	75.3%	69%	40.5%	42.7%	74.2%	53.9%	46.4%	30.2%
Cc1ccc(NS(=O)(=O)c2ccc3c(c2)C2OCCC2C(c2ccc(C(=O)C(C)C)cc2)N3)cc1C (stereo not given)	38.7%	45.3%	82.2%	70.3%	31.7%	74%	39.2%	27.4%	58.9%	30.8%
COc1ccc(C(=O)Nn2c(NCC(=O)N3c4ccccc4Sc4ccccc43)nnc2-c2ccc(O)cc2)cc1	94.4%	101%	104%	103%	110%	87.9%	92.2%	97.5%	100%	112%
O=c1c2c3c(sc2n2c(-c4cc(-c5ccccc5)nn4-c4ccccc4)nnc2n1Cc1ccccc1)CCCC3	105%	99%	112%	95%	106%	53.2%	45.9%	101%	95.9%	86%
N#C/C(=C\c1ccc(-c2ccccc2F)o1)c1nc(-c2ccco2)cs1	85.5%	80.9%	94.1%	89%	95.1%	85.7%	81.5%	99.1%	104%	99.6%
NC(=S)N/N=C/Cc1ccccc1	99.6%	103%	105%	104%	110%	109%	100%	90.6%	106%	97.2%
O=C1C=C[C@]2(C[C@@H](c3cccc(C(F)(F)F)c3)O[C@@H](c3cccc(C(F)(F)F)c3)O2)O1	50.1%	-72.7% (active)	74.3%	4.06% (active)	1.85% (active)	-5.73% (active)	-78.8% (active)	27.3%	-88.8% (active)	12.1%
N#C/C(=C\c1ccc2c(c1)OCO2)n1nnc2cc(F)c(F)cc21	67.5%	69.5%	86.2%	69.4%	77.5%	46.5%	18.3%	79%	89.2%	87.4%
COc1cccc(-c2nn(-c3ccccc3)cc2-c2ccnc(NCCNC(=O)Nc3ccccc3)c2)c1	62.5%	63.9%	89.8%	58.7%	53.8%	33%	47.6%	30.4%	43.2%	50.4%
O=C(Nc1cccc(Cl)c1)c1cc(N=Nc2ccc([N+](=O)[O-])cc2Cl)ccc1O	63%	97%	94.2%	72.9%	39.6%	28.3%	-16.5% (active)	67.8%	59.1%	82.2%
COc1ccc2c(c1)O/C(=C\c1cccc(OCC(=O)Nc3nc4ccccc4s3)c1)C2=O	-1.91% (active)	83.7%	106%	115%	110%	-24.5% (active)	-60.1% (active)	95.8%	92.2%	104%
COc1cccc(-c2nn(-c3ccccc3)cc2-c2ccnc(NCCNC(=O)Nc3cccc(C(F)(F)F)c3)c2)c1	35.8%	61%	35.8%	9.97% (active)	7.98% (active)	0.983% (active)	-17.9% (active)	7.06% (active)	22.7%	-13.3% (active)
COc1cc2c(cc1-c1c(C)noc1C)ncc1nc(C3CCC(F)(F)CC3)n(C3CCC(OC(F)F)CC3)c12 (stereo not given)	68.3%	66.7%	47.7%	37.1%	62.6%	12.9%	12.5%	64.1%	53.4%	28.4%
O=c1c2cc(F)ccc2sc2c(Nc3cccnc3)nc3ccccc3c12	78.8%	90.5%	88.8%	96.1%	68.5%	75.1%	94.3%	73.7%	86.9%	85%
NS(=O)(=O)c1ccc(-n2nc(C(=O)N/N=C\c3ccc(F)cc3)cc2-c2ccc(Cl)cc2)cc1	84.2%	82.7%	89.6%	74.1%	99.4%	56%	78.4%	95.1%	105%	116%
Cc1c(C)c2c(c(C)c1OCC(=O)O)CC[C@@](C)(CCC[C@@H](C)CCC[C@@H](C)CCCC(C)C)O2	-30.8% [50 µM] (active)	2.79% [50 µM] (active)	43.3% [50 µM]	2.69% [50 µM] (active)	3.28% [50 µM] (active)	-56.6% [50 µM] (active)	-4.29% [50 µM] (active)	-3.06% [50 µM] (active)	-46.4% [50 µM] (active)	-10.6% [50 µM] (active)
O=C(CSc1nnc(-c2ccc(NC(=O)c3cccnc3)cc2)o1)Nc1cccc(Br)c1	92.8%	97.7%	97.2%	99.2%	103%	88.7%	41.4%	95.1%	94.2%	88.4%
Nc1n[nH]c2cc(F)c([C@@H]3Nc4c(F)cc5[nH]ncc5c4[C@H]4C5CCC(C5)[C@@H]34)cc12 (stereo not given in full)	25.5%	46.3%	57%	27.9%	2.33% (active)	33.8%	14.9%	19.4%	29.2%	-8.08% (active)
N#Cc1c(-c2ccccc2)cc(-c2ccc(Nc3nc(Nc4ccc(F)cc4)nc(Nc4ccc(F)cc4)n3)cc2)nc1N	72.9%	101%	96.2%	80.5%	104%	46.8%	89%	86.2%	83.9%	81.9%
COc1cc(C2CC(c3cc(OC)c(OCCCOc4ccc(-n5c(/C=C/c6ccccc6)nc6ccccc6c5=O)cc4)c(OC)c3)=NO2)cc(OC)c1OC (stereo not given)	112%	110%	123%	122%	113%	42.5%	91.1%	99.7%	108%	115%
O=c1c2c3c(sc2nc(N/N=C/c2ccc(Br)cc2)n1Cc1ccccc1)CCCC3	68.2%	79.6%	71.4%	65.6%	69.4%	57.8%	61.2%	74.8%	56.7%	75.4%
COC(=O)[C@]12CC[C@@H](C)[C@H](C)[C@@H]1C1=CC[C@@H]3[C@@]4(C)C(C=O)=C[C@@](C)(COC(C)=O)[C@@H]4[C@H](O)C[C@@]3(C)[C@]1(C)CC2	-12.8% (active)	-25.2% (active)	28.3%	8.74% (active)	-64.6% (active)	-6.92% (active)	-35% (active)	1.47% (active)	-36.2% (active)	-40.4% (active)
Cc1c(O)cc(-c2cnc(N/N=C\c3ccc(Cl)cc3)s2)c(O)c1C	91.5%	87.2%	96.9%	98.6%	100%	81.1%	65.1%	85.1%	110%	106%
